# Ecoli rRNA inh: selective bacterial rRNA inhibition in E. coli | E. coli WT GFP vs humanized-ribosome RFP mutants, fluorescence, 24 h; stronger effect = lower value; DMSO median 0, no signal -100 | GFP signal change (wild-type ribosome), % (no concentration beside the values) | 1.6% of 350,000 active;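 active = significant combined selectivity score with lowered wild-type GFP, culture density cut under 30%, mutant RFP and density less affected; inactive = any of these conditions unmet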
# ERAP1 HTS inh: ERAP1 (human) enzyme inhibition; AID 652197; inhibition, % at 10.7 µM; 0.15% of 340,000 active; recombinant ERAP1, Leu-AMC fluorescence, 60 min;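 active = mean replicate inhibition of at least 30%, or all replicates individually reaching that 30% level; inactive = mean below 30% and not every replicate reaching it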;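 note: 0% = neutral control wells and 100% = L-leucinethiol positive control wells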
# Target sequence (Q9NZ08 whole entry, looked up): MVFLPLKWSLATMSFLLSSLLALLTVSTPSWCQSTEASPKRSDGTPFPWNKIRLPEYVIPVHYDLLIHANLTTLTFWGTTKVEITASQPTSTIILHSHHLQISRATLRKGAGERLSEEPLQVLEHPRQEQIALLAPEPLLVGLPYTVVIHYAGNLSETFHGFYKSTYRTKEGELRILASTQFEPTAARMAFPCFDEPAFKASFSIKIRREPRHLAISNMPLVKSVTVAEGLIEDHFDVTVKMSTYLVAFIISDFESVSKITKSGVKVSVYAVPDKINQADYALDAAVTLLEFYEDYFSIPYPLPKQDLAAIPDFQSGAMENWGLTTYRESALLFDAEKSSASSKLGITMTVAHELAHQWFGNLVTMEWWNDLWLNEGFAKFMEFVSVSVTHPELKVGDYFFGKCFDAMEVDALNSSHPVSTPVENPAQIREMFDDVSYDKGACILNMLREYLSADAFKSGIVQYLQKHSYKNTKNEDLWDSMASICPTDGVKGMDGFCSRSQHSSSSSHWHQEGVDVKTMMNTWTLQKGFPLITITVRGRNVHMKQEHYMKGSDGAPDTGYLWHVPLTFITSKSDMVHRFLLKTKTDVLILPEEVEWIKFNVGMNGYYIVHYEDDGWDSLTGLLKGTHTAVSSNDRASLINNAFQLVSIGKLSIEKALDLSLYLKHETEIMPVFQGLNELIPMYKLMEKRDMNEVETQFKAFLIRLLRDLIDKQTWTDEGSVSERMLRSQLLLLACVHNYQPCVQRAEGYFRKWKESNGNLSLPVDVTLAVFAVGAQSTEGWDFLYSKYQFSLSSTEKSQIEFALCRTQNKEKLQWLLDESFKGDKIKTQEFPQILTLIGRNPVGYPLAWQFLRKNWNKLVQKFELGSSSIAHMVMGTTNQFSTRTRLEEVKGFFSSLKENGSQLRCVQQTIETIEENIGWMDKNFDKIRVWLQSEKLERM
# PvdQ inh: P. aeruginosa PvdQ acylase inhibition. purified PvdQ acylase, fluorescence plate reader. inhibition, % at 10 µM. 0.063% of 340,000 active. AID 488965; in the data active = inhibition above about 30%, passing the limit was not always enough;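 note: 0% = vehicle neutral wells and 100% = reference inhibitor wells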
# F508del corr: CFTR F508del correction in bronchial cells. CFBE cells, YFP halide quenching; stimulated with forskolin plus potentiator P3; % fluorescence drop versus neutral controls. activity (quench increase), % at 7.58 µM. 0.36% of 350,000 active. AID 720511;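 active = mean added fluorescence quench of at least 8% versus neutral control, with both replicates also reaching 8%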;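 note: cells transiently co-express mutant CFTR-F508del with the halide-sensitive YFP; corrector assay measuring rescue of mutant channel to the surface after 24 h compound exposure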
# ARNT-TACC3 inh: ARNT/TACC3 interaction disruption | AlphaScreen His-ARNT PAS-B/GST-TACC3 binding, luminescence; TACC3 fragment carries E629A point mutation | AID 623870 | 0.66% of 390,000 active | inhibition, % at 9.99 µM | Q9Y6A5;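 active = mean inhibition of replicates at least 50% and at least half of replicates each reaching 50%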;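 note: 0% = complete ARNT plus TACC3 wells and 100% = ARNT alone without TACC3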
# An asterisk follows results filed as active; nt = no result given. In the library only some 2.1% were active in any assay of this set; here they are far more common.
SMILES,Ecoli rRNA inh,ERAP1 HTS inh,PvdQ inh,F508del corr,ARNT-TACC3 inh
O=C(COc1ccc(C(=O)NCc2cccnc2)cc1)Nc1cccc(C(F)(F)F)c1,-22.9*,-1.7,-7.8,-3.4,0.2
Cc1ccc(/C=N/NC(=O)c2cccc(S(=O)(=O)Nc3cccc(Cl)c3)c2)o1,-20.6*,4.9,9.7,-1.0,11.6
Cc1cccc(N2CCN(Cc3cc(=O)n4ccsc4n3)CC2)c1C,nt,nt,-3.1,nt,0.4
CC1(Cc2ccc(Cl)c(Cl)c2)C(=O)Nc2c(Cl)ccc(Cl)c21 (stereo not given),-14.8,0.5,nt,3.7,nt
C[C@@H]1CN([C@@H](C)CO)C(=O)c2cccc(NC(=O)c3ccncc3)c2O[C@@H]1CN(C)S(=O)(=O)c1ccc(F)cc1,-4.8,6.5,nt,1.3,10.2
COc1ccc(Nc2nc3cc(-c4ccsc4)sc3c(=O)n2C)cc1OC,-20.8*,-0.7,nt,-1.0,nt
O=C(C[C@H]1CC[C@H]2[C@@H](COC[C@@H](O)CN2C(=O)Nc2ccc(F)cc2)O1)NCCCN1CCOCC1,4.7,0.1,nt,1.1,-5.2
CS(=O)(=O)N1CCc2cc(C(=O)N3CCN(c4ccccc4)CC3)ccc21,2.0,1.8,-10.2,2.5,0.5
[O-][n+]1cccc2cccc(O)c21,2.5,1.4,-11.4,0.8,53.0*
C[C@@H]1CN([C@H](C)CO)S(=O)(=O)c2ccc(-c3ccccc3)cc2O[C@@H]1CN(C)Cc1cccnc1,-6.6,1.1,nt,0.6,-5.3
COC(=O)C1=C(C)N(Cc2ccc(C(F)(F)F)cc2)C(=NCc2ccccc2)NC1c1ccc(Cl)cc1 (stereo not given),-41.7*,-1.8,nt,1.6,nt
CC(=O)N1CCc2c(sc(NC(=O)c3ccc4c(c3)OCCO4)c2C#N)C1,6.6,5.7,2.6,10.5*,-10.7
NS(=O)(=O)c1cc(C2(O)NC(=O)c3ccccc32)ccc1Cl (stereo not given),-6.2,-1.6,-7.5,11.1*,-0.3
N#C[C@@H]1[C@@H](c2ccccc2-c2ccccc2F)[C@@H](CO)N1C(=O)C1CCOCC1,2.2,-0.9,nt,-1.7,nt
CCOC(=O)N1CCN(c2cc(NCCC(=O)O)c3c4c(onc24)-c2ccccc2C3=O)CC1,nt,nt,-4.4,nt,57.8*
CCN(CC)c1ccc(/C=N/N2CCOCC2)cc1,nt,nt,5.6,nt,1.0
Cc1ccc(NC(=S)/C(=C(\[O-])c2ccc(Cl)s2)[n+]2cccc(CO)c2)cc1C,-0.8,-0.5,-12.1,1.2,-3.9
Cc1sc2ncnc(Sc3ccccc3C(=O)Nc3ccc(C#N)cc3)c2c1C,-22.8*,-0.6,-16.2,nt,-10.7
O=[N+]([O-])c1ccccc1NCc1c(O)ccc2ccccc12,-21.9*,0.1,5.2,-1.5,12.2
COc1cccc(Nc2c([N+](=O)[O-])cncc2[N+](=O)[O-])c1,-13.2,-0.6,-2.6,2.0,-61.6
COc1ccc(S(=O)(=O)NNC(=S)NCCc2ccccc2)c(OC)c1,-24.8*,-2.1,-9.1,0.3,5.6
COc1ccc(NC(=O)Nc2ccc3c(c2)[C@H]2C[C@H](CC(=O)N(C)C)O[C@H](CO)[C@H]2O3)cc1,-0.9,-2.3,nt,1.0,0.6
COc1ccc(C(=O)NC(=S)NNC(=O)c2c(-c3ccccc3)noc2C)cc1OC,-40.2,0.7,10.2,0.6,7.4
CCOc1ccc(NS(=O)(=O)c2ccc(C(=O)N3CCN(c4ncccn4)CC3)cc2)cc1,-22.6*,-2.1,-14.8,-0.7,-0.2
CC(C)NC(=O)NC(=O)COC(=O)c1ccc(S(=O)(=O)Nc2ccccc2)cc1,-27.0,0.8,-7.2,22.8*,-6.0
SMILES,Ecoli rRNA inh,ERAP1 HTS inh,PvdQ inh,F508del corr,ARNT-TACC3 inh
C/C=C/c1ccc([C@@H]2[C@H](CO)N(CC3CC3)[C@H]2CNC(=O)c2ccccc2)cc1,2.0,2.5,nt,10.5*,-1.6
CS(=O)(=O)N1[C@@H]2CN(CC3CC3)C[C@H]1C2c1ccc(Br)cc1 (stereo not given in full),-5.8,nt,nt,nt,nt
CO[C@@H]1CN(C)C(=O)c2ccc(NS(=O)(=O)CC(F)(F)F)cc2OC[C@H](C)N(C(=O)NC(C)C)C[C@H]1C,-1.2,nt,nt,-0.3,nt
O=C(CSc1cccc[n+]1[O-])C12CC3CC(CC(C3)C1)C2,-27.2*,-3.0,-3.6,-5.4,-7.2
Cc1ccc(-c2nc3c(Cl)cc(C(F)(F)F)cn3c2Cc2ccsc2)cc1,-6.6,nt,nt,5.5,nt
COc1ccc(CN(C)C[C@H]2OCCCC[C@H](C)Oc3ccc(NC(=O)Cc4ccccc4)cc3C(=O)N([C@H](C)CO)C[C@@H]2C)cc1,-1.2,nt,nt,4.2,3.4
O=C(CCN1CCCCC1)NCC[C@@H]1CC[C@H](NC(=O)C2CCOCC2)[C@@H](CO)O1,1.3,3.5,nt,-2.1,-1.2
